This note sets out measurements from PubChem BioAssay.

A short description of experiment [1]: antimalarial activity against Dd2 strain (AID 2302;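 active = growth inhibition above 50% at the single 2 µM test dose, taken to imply half-maximal potency below 2 µM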;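 note: 0% = DMSO untreated growth and 100% = chloroquine plus artemisinin killed control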). Particulars: P. falciparum Dd2 in RBCs, LDH growth readout, 72 h; at 2 µM; stronger effect = higher value.
Experiment [2] can be described thus: HepG2 cytotoxicity, primary screen, cytotoxicity control for P. falciparum antimalarial project, cell-based, ATP luminescence (AID 2303;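 active = inhibition above 50%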;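 note: 0% = DMSO wells and 100% = digitonin-killed cells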). Particulars: HepG2 viability, 24-48 h, at 10 µM, stronger effect = higher value.
The target of experiment [3] is L-lactate dehydrogenase (Plasmodium falciparum (isolate CDC / Honduras)) (UniProt Q27743). The experiment can be described thus: PfLDH activity inhibition – cell lysate, 3D7 strain, counter-screen for P. falciparum growth inhibition project (AID 2304).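 Note: 0% = vehicle and 100% = reference inhibitor.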 The note with it: P. falciparum 3D7 crude extract, LDH APAD/NBT absorbance; at 2 µM; stronger effect = higher value.
L-lactate dehydrogenase (Plasmodium falciparum (isolate CDC / Honduras)), sequence (Q27743 whole entry, looked up): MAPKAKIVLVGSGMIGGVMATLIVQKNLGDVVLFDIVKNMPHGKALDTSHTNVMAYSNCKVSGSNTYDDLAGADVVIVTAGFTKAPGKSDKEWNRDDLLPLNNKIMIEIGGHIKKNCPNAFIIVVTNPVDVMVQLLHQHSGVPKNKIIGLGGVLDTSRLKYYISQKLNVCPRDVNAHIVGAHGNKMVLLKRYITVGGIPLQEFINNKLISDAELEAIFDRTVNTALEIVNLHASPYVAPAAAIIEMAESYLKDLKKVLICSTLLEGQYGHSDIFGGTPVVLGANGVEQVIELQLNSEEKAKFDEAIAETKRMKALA
The nature of experiment [4]: inhibition of 3D7 malaria parasite growth – strain 3D7 (AID 2306).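 Note: 0% = DMSO wells and 100% = chloroquine plus artemisinin control wells.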 The note with it: P. falciparum 3D7 erythrocytic growth, LDH absorbance, 72 h; at 2 µM; stronger effect = higher value.
In experiment [5] the target is Calcium-dependent protein kinase 1 (Plasmodium falciparum (isolate 3D7)) (UniProt P62344). Nature of the experiment: PfCDPK1 kinase inhibitors, biochemical, TCAMS library (AID 1159585; cut-off not given, nearly all actives have IC50 up to about 0.98 µM;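 note: inhibitors leave more ATP so luminescence rises with inhibition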). Particulars: recombinant PfCDPK1, Kinase-Glo ATP depletion luminescence. (In Kinase-Glo more light means more ATP remaining.)
Calcium-dependent protein kinase 1 (Plasmodium falciparum (isolate 3D7)), sequence (P62344 whole entry, looked up): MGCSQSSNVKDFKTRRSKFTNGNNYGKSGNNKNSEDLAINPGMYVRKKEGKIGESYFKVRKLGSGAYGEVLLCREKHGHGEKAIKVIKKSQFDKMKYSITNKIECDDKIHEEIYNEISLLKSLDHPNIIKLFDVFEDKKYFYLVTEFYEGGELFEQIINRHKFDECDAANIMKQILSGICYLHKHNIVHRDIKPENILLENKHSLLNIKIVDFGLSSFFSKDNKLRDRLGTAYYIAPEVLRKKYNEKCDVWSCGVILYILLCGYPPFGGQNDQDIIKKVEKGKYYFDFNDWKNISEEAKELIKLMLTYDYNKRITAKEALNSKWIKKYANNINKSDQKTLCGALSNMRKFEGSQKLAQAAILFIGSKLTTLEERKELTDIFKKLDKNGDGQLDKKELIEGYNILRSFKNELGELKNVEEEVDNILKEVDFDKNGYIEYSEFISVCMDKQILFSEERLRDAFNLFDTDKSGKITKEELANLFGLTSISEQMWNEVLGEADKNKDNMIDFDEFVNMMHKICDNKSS
Experiment [6] has as its target Plasmodium falciparum protein kinase 6 (PK6, PF3D7_1337100) (UniProt Q8IDW1). The experiment can be described thus: PfPK6 kinase inhibitors, biochemical, TCAMS library (AID 1159586). Particulars: recombinant PfPK6, Kinase-Glo ATP depletion luminescence.
Experiment [7] deals with Protein kinase 7 (PK7), Plasmodium falciparum 3D7 (PF3D7_0213400) (UniProt Q7YTF7). Nature of the experiment: inhibition of Plasmodium PK7 catalytic activity – biochemical, TCAMS antimalarial set, Kinase-Glo luminescence (AID 1159587). The note with it: recombinant PfPK7, Kinase-Glo ATP depletion luminescence.
Protein kinase 7 (PK7), Plasmodium falciparum 3D7 (PF3D7_0213400), sequence (Q7YTF7 1-343): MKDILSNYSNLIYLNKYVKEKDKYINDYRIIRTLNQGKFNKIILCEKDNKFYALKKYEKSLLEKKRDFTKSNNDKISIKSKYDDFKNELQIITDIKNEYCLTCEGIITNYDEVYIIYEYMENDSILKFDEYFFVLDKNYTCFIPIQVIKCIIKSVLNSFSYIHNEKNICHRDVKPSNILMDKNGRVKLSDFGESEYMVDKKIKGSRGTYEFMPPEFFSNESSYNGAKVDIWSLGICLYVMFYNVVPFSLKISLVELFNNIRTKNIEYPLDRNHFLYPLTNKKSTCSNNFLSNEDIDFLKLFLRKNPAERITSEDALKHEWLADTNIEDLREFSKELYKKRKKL
Experiment [8] concerns the target Calcium-dependent protein kinase 4 (Plasmodium falciparum (isolate 3D7)) (UniProt Q8IBS5). The experiment can be described thus: PfCDPK4 kinase inhibitors, biochemical, TCAMS library (AID 1159588; cut-off not given, nearly all actives have IC50 up to about 0.91 µM). The note with it: recombinant PfCDPK4, Kinase-Glo ATP depletion luminescence.

Each structure is given as a SMILES string. Values joined by “and” are separate entries in the source; they are usually repeats but may differ in a detail not shown here. Identical values can stand only once. For part of these data: Results with a measured potency or affinity are listed apart. The source holds several records for some structures; these can differ, active in one and inactive in another. Active and inactive are the calls of the source. Unless noted, the rule behind the calls is not given here.

The inhibition is the relative decrease from the control value, in per cent.

Plasmodium falciparum protein kinase 6 (PK6, PF3D7_1337100), sequence (Q8IDW1 1-305): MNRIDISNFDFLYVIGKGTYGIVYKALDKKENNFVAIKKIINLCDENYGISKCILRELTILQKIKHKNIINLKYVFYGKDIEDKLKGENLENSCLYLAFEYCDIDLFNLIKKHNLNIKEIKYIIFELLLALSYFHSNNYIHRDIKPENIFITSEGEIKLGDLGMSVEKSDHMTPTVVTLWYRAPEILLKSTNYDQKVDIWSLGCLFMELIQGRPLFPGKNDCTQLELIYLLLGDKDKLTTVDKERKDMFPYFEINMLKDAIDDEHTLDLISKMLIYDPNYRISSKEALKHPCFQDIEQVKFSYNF
Calcium-dependent protein kinase 4 (Plasmodium falciparum (isolate 3D7)), sequence (Q8IBS5 whole entry, looked up): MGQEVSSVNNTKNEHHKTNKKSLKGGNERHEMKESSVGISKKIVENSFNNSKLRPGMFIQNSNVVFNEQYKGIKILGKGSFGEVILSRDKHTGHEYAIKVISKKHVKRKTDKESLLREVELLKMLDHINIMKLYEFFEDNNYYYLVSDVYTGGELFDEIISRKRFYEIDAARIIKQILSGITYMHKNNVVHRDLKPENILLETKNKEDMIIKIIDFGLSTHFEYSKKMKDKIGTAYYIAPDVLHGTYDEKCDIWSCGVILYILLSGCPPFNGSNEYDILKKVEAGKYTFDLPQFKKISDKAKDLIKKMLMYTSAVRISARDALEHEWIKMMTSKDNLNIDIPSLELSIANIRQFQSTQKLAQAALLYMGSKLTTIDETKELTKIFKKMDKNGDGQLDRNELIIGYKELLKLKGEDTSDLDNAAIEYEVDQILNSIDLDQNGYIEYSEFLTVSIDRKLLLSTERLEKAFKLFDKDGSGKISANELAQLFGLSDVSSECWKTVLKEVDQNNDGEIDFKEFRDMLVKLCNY

`CN(c1cc(NC(=O)c2cccs2)ccn1)C1CCN(Cc2cccc(C#N)c2)CC1`: the growth inhibition in experiment [1] is 69% (active); in experiment [4], 90% (active). The inhibition in experiment [2] is 59% (active); in experiment [3], 4% (inactive). Also, the outcome in experiment [5], in experiment [6], in experiment [7] and in experiment [8] was inactive.
As to `C/C=C1\CN2CC[C@H]1C[C@H]2[C@H](O)c1ccnc2ccc(O)cc12`, the results for the growth inhibition in experiment [1] and in experiment [4] were -1% (inactive) and 98% (active), respectively. Moreover, the inhibition was -15% (inactive) in experiment [2] and -3% (inactive) in experiment [3]. The outcome in experiment [5], in experiment [6], in experiment [7] and in experiment [8] was inactive.
Regarding `CN(C)c1cccc(NC(=O)NC2N=C(c3ccccc3)c3ccccc3N(CC(=O)N(C)c3ccccc3)C2=O)c1` (centres undefined), the growth inhibition in experiment [1] was 80% (active); in experiment [4], 99% (active). For the same compound, the figures for the inhibition in experiment [2] and in experiment [3] were 1% (inactive) and 4% (inactive), respectively. Further, the outcome in experiment [5], in experiment [6], in experiment [7] and in experiment [8] was inactive.
As to `COc1cc(CC(C)NCC(O)c2cccc(C(F)(F)F)c2)ccc1OCc1ccccc1` (centres undefined), the growth inhibition in experiment [1] is 71% (active); in experiment [4] it was 93% (active). In addition, the inhibition in experiment [2] and in experiment [3] was 2% (inactive) throughout. Further, the result in experiment [5], in experiment [6], in experiment [7] and in experiment [8] was inactive.
With `O=C(C=Cc1ccc(-c2ccccc2)cc1)NC1CCC(CN2CCC(c3c[nH]c4ccccc34)CC2)CC1` (centres undefined), the growth inhibition in experiment [1] is 85% (active) and 98% (active); in experiment [4], 101% (active). In addition, the inhibition in experiment [2] was 43% (inactive) and 97% (active); in experiment [3], -7% (inactive). For the same compound, the outcome in experiment [5], in experiment [6], in experiment [7] and in experiment [8] was inactive.
On to `O=C(NC1CCC(CN2CCC(c3c[nH]c4ccccc34)CC2)CC1)c1cc(-c2cccc(Cl)c2)n(-c2ccc(Cl)cc2Cl)n1` (centres undefined), for which the growth inhibition in experiment [1] is 25% (inactive); in experiment [4] it was 81% (active). Moreover, the inhibition in experiment [2] was 53% (active); in experiment [3] it was -5% (inactive). Further, the result in experiment [5], in experiment [6], in experiment [7] and in experiment [8] was inactive.
On to `CC1CN=C(Nc2ncc(Cl)cc2Cl)N1` (centres undefined), for which the growth inhibition is 3% (inactive) in experiment [1] and 99% (active) in experiment [4]. Further, the inhibition is 2% (inactive) in experiment [2] and 7% (inactive) in experiment [3]. Also, the outcome in experiment [5], in experiment [6], in experiment [7] and in experiment [8] was inactive.
For the compound `CC[C@H]1CN2CC[C@H]1C[C@H]2[C@H](O)c1cc(/C=C/c2ccc(F)cc2)nc2ccc(OC)cc12`, the growth inhibition in experiment [1] and in experiment [4] was 99% (active) in each case. Besides, the inhibition in experiment [2] was 55% (active); in experiment [3], -1% (inactive). For the same compound, the outcome in experiment [5], in experiment [6], in experiment [7] and in experiment [8] was inactive.
`Cc1cc(O)cc2c(C3CCN(CC4CCC(NC(=O)/C=C/c5ccccc5Cl)CC4)CC3)c[nH]c12` (centres undefined): the growth inhibition is 84% (active) in experiment [1] and 99% (active) in experiment [4]. Moreover, the figures for the inhibition in experiment [2] and in experiment [3] were 21% (inactive) and 1% (inactive), respectively. Further, the outcome in experiment [5], in experiment [6], in experiment [7] and in experiment [8] was inactive.
With `O=C(/C=C/c1ccc(Cl)c(Cl)c1)NC1CCC(N2CCC(c3c[nH]c4ccc(O)cc34)CC2)CC1` (centres undefined), the growth inhibition was 16% (inactive) in experiment [1] and 97% (active) in experiment [4]. Besides, the inhibition in experiment [2] is 10% (inactive); in experiment [3] it was -9% (inactive). Also, the result in experiment [5], in experiment [6], in experiment [7] and in experiment [8] was inactive.
In the case of `COc1ccc(CC(C)NCC(O)c2cccc(C(F)(F)F)c2)cc1` (centres undefined), the growth inhibition in experiment [1] was 94% (active); in experiment [4], 98% (active). Besides, the figures for the inhibition in experiment [2] and in experiment [3] were -7% (inactive) and 3% (inactive), respectively. For the same compound, the result in experiment [5], in experiment [6], in experiment [7] and in experiment [8] was inactive.
`CC(Cc1ccc(C(C)(C)C)cc1)NCC(O)c1ccccc1` (centres undefined): the growth inhibition in experiment [1] was 89% (active); in experiment [4], 94% (active). Further, the inhibition was 5% (inactive) in experiment [2] and 3% (inactive) in experiment [3]. Also, the outcome in experiment [5], in experiment [6], in experiment [7] and in experiment [8] was inactive.
For the compound `O=C(NC1CCC(CN2CCC(c3c[nH]c4ccccc34)CC2)CC1)c1cc2ccccc2o1` (centres undefined), the growth inhibition in experiment [1] was 14% (inactive); in experiment [4] it was 94% (active). The results for the inhibition in experiment [2] and in experiment [3] were 34% (inactive) and 4% (inactive), respectively. Moreover, the outcome in experiment [5], in experiment [6], in experiment [7] and in experiment [8] was inactive.
As for `O=C(/C=C/c1ccc(O)cc1)NC1CCC(CN2CCC(c3c[nH]c4ccccc34)CC2)CC1` (centres undefined), the figures for the growth inhibition in experiment [1] and in experiment [4] were 51% (active) and 99% (active), respectively. Further, the figures for the inhibition in experiment [2] and in experiment [3] were 21% (inactive) and -7% (inactive), respectively. The result in experiment [5], in experiment [6], in experiment [7] and in experiment [8] was inactive.
On to `CCN1CC[C@]2(c3cccc(OC)c3)Cc3nc4ccccc4c(-c4ccccc4)c3C[C@H]2C1`, for which the results for the growth inhibition in experiment [1] and in experiment [4] were 98% (active) and 99% (active), respectively. The inhibition is 0% (inactive) in experiment [2] and -4% (inactive) in experiment [3]. The outcome in experiment [5], in experiment [6], in experiment [7] and in experiment [8] was inactive.
Turning to `O=C(CCC(=O)c1ccc2c3c(cccc13)CC2)NC1CCC(CN2CCC(c3c[nH]c4ccccc34)CC2)CC1` (centres undefined), the growth inhibition is 13% (inactive) in experiment [1] and 96% (active) in experiment [4]. Also, the inhibition is 34% (inactive) in experiment [2] and -1% (inactive) in experiment [3]. Besides, the outcome in experiment [5], in experiment [6], in experiment [7] and in experiment [8] was inactive.
Take `CSc1ccc(C[C@@H](C)NC[C@H](O)c2cccc(Cl)c2)cc1`: the growth inhibition in experiment [1] is 96% (active); in experiment [4], 97% (active). Moreover, the inhibition in experiment [2] was 8% (inactive); in experiment [3] it was 2% (inactive). Moreover, the result in experiment [5], in experiment [6], in experiment [7] and in experiment [8] was inactive.
For `CC(C)/C(=C(/F)CN1C(=O)C(NC(=O)c2cc3ccccc3[nH]2)C(=O)N(c2ccccc2)c2ccccc21)c1ccccc1` (centres undefined), the growth inhibition in experiment [1] was 82% (active); in experiment [4], 98% (active). Besides, the inhibition in experiment [2] was 7% (inactive); in experiment [3], -2% (inactive). Further, the result in experiment [5], in experiment [6], in experiment [7] and in experiment [8] was inactive.
